# Measurements taken from PubChem BioAssay (NCATS).
# Records with an inconclusive call do not appear. Where a call stands in place of a potency, no number is given. Calls of active or inactive are those of the source. The call rests on the fitted dose curve; in most records, active means well fitted curve in the direction sought with a large enough effect; inconclusive means small, poorly fitted or top-dose-only effect, or another doubt; inactive means no such curve, though single readings can be large; an effect the other way counts as inactive or inconclusive.
# Experiments:
# [1] = Viability qHTS for spleen associated tyrosine kinase inhibitor (SYKi) drug resistant MV4-11 cells (AID 1963824); conditions: SYKi-resistant MV4-11 viability, CellTiter-Glo, 72 h; series mostly up to 45 µM; further: potency means the concentration at half of the fitted maximal effect; nearly all actives have a fitted effect of over 35% in size
# Summary of the method: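 CellTiter-Glo luminescence, read 10 min after reagent addition, reports viability after a 72 hr compound exposure. Cells are an MV4-11 line made resistant to SYK inhibition, seeded at 500 per well onto compound-containing plates.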
# [2] = Quantitative highthroughput screen to assess conditional lethalithy of NOMO1 cells grown in RPMI1640 with untreated serum (RPMI+s) (AID 1963876); conditions: NOMO1 AML cells in RPMI+serum, CellTiter-Glo viability, 48 h; series mostly up to 45.8 µM; further: nearly all actives have a fitted effect of over 35% in size
# Summary of the method: (§1)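 Each medium arm—HPLM with 10% dialyzed FBS, or RPMI1640 with 5 mM glucose and 10% untreated or dialyzed FBS—was screened against an 11-point, 3-fold compound titration for 48 h at 37 °C, with CellTiter-Glo luminescence as endpoint.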
# [3] = Quantitative highthroughput screen to assess conditional lethalithy of NOMO1 cells grown in RPMI1640 with dialyzed fetal bovine serum (RPMI+ds) (AID 1963877); conditions: NOMO1 in RPMI+dialyzed FBS viability, ATP luminescence, 48 h; series mostly up to 45.8 µM; further: nearly all actives have a fitted effect of over 30% in size
# Summary of the method: as §1
# [4] = Quantitative highthroughput screen to assess conditional lethalithy of P12 Ichikawa cells grown in RPMI1640 with dialyzed fetal bovine serum (RPMI+ds) (AID 1963880); conditions: ATP luminescence, 48 h; Potency: P12-Ichikawa viability; series mostly up to 45.8 µM; further: nearly all actives have a fitted effect of over 35% in size
# Summary of the method: as §1
# [5] = Quantitative highthroughput screen to assess conditional lethalithy of P12 Ichikawa cells grown in RPMI1640 with untreated serum (RPMI+s) (AID 1963881); conditions: ATP luminescence, 48 h; Potency: viability; series mostly up to 45.8 µM; further: nearly all actives have a fitted effect of over 35% in size
# Summary of the method: as §1
# [6] = Quantitative highthroughput screen to assess conditional lethalithy of SEM cells grown in RPMI1640 with unreated serum (RPMI+s) (AID 1963883); conditions: SEM B-ALL cells, CellTiter-Glo viability, 48 h; series mostly up to 45.8 µM; further: nearly all actives have a fitted effect of over 35% in size
# Summary of the method: as §1
# [7] = Quantitative highthroughput screen to assess conditional lethalithy of NOMO1 cells grown in Human Plasma-Like Medium with dialyzed fetal bovine serum (HPLM+ds) (AID 1963878); conditions: NOMO1 AML cells in HPLM+ds, CellTiter-Glo viability, 48 h; series mostly up to 45.8 µM; further: nearly all actives have a fitted effect of over 35% in size
# Summary of the method: as §1
# [8] = Cellular viability qHTS for adrenocortical cancer (ACC) cell line NCI-H295R (AID 1963990); conditions: CellTiter-Glo ATP luminescence, 48 h; series mostly up to 46.1 µM; further: nearly all actives have a fitted effect of over 60% in size
# Summary of the method: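 Adrenocortical carcinoma cells, suspended at 300 000 cells/mL in serum-free DMEM plus ITS, rested overnight before pin transfer of compound. After two days' incubation, ATP-dependent luminescence was recorded and curve-fitted.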
structure (smiles),measurement,setting,value
C[C@]12CC[C@H](O)C[C@@H]1CC[C@@H]1[C@@H]2CC[C@]2(C)[C@@H](C3=CC(=O)OC3)CC[C@]12O,Potency,[1],2.55 µM (active)
CC12CCC3C(C1)c1c(cc(O)c(C(=O)c4ccccc4)c1OC3(C)C)O2 (stereo not given),Potency,[1],14.3 µM (active)
C=CCOC(Cn1ccnc1)c1ccc(Cl)cc1Cl (stereo not given),Potency,[1],9.44 µM (active)
CCC1(O)CCC2C3CCC4=CC(=O)CCC4C3CCC21CC (stereo not given),Potency,[1],14.6 µM (active)
CCc1c(C(=O)C(N)=O)c2c(OCC(=O)OC)cccc2n1Cc1ccccc1,Potency,[1],2.31 µM (active)
COC1(C[S@@](=O)c2ccccc2)CCN(CCc2c[nH]c3ccc(F)cc23)CC1,Potency,[1],20.6 µM (active)
O=C(O)C(=O)c1cn(Cc2ccccc2)c2ccc(-c3ccc(OC(F)(F)F)cc3)cc12,Potency,[1],20.6 µM (active)
same,Potency,[2],inactive
same,Potency,[3],inactive
same,Potency,[4],inactive
same,Potency,[5],inactive
same,Potency,[6],inactive
C[C@@H]1O[C@@H](O[C@H]2CC[C@@]3(C)C(CC[C@@H]4C3CC[C@]3(C)[C@@H](C5=CC(=O)OC5)CC[C@]43O)C2)[C@H](O[C@@H]2O[C@H](CO)[C@@H](O)[C@H](O)[C@H]2O)[C@H](O)[C@H]1O (stereo not given in full),Potency,[1],0.172 µM (active)
C/C=C(\C)C(=O)O[C@@H]1[C@@H](C)[C@]2(O)C3C=C(C)C(=O)[C@@]3(O)CC(CO)=C[C@H]2C2C(C)(C)[C@@]21OC(=O)C(C)CC (stereo not given in full),Potency,[1],0.0045 µM (active)
Cc1cc(SCc2sc(-c3ccc(C(F)(F)F)c(F)c3)nc2C)ccc1OCC(=O)O,Potency,[1],18.6 µM (active)
same,Potency,[2],inactive
same,Potency,[3],inactive
same,Potency,[7],inactive
same,Potency,[4],inactive
same,Potency,[8],inactive
